The results in this text go back to PubChem BioAssay (NCI).

Molecules are shown by their SMILES. “And” between values parts separate entries of the source, which are not always exact repeats. Identical values can stand only once. About 79,000 compounds went through this panel and 15% of them were active in at least one assay; those are over-represented in the sample as a whole. Unmarked numbers belong to inactive results. The source made the active and inactive calls. Rule as the data show it: active = growth inhibition above about 70%; inactive = the rest.

A short description of assay [1]: NCI Yeast Anticancer Drug Screen. Data for the rad50 strain (AID 155).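 Also: 0% = growth of vehicle-only cultures of the same strain.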 The note with it: S. cerevisiae rad50 strain growth inhibition, stronger effect = higher value. In a few lines: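 Genetically altered yeast (DNA repair pathway); compound treatment; growth inhibition vs vehicle ctrl.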
Assay [2] can be described thus: NCI Yeast Anticancer Drug Screen. Data for the sgs1 mgt1 strain (AID 161).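 Also: 0% = growth of cultures given vehicle only.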 Particulars: S. cerevisiae sgs1 mgt1 strain, stronger effect = higher value. In a few lines:
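Growth of a repair-deficient yeast mutant was monitored after compound treatment and expressed as inhibition relative to vehicle-treated cultures.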

Assay [3] in a line: NCI Yeast Anticancer Drug Screen. Data for the cln2 rad14 strain (AID 165).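 Also: 0% = growth equal to vehicle treated cultures.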 Particulars: S. cerevisiae cln2 rad14 strain, stronger effect = higher value. The method, boiled down:
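Relative to vehicle controls, growth inhibition of compound-treated cln2 rad14 yeast was recorded.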

A short description of assay [4]: NCI Yeast Anticancer Drug Screen. Data for the bub3 strain (AID 167). The note with it: S. cerevisiae bub3 mutant strain, stronger effect = higher value. In a few lines: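 Yeast carrying a defined mutation is treated with each compound, and growth is compared with that of vehicle-exposed cells to give inhibition.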
A short description of assay [5]: NCI Yeast Anticancer Drug Screen. Data for the mlh1 rad18 strain (AID 175). Particulars: S. cerevisiae mlh1 rad18 strain growth inhibition, stronger effect = higher value. In a few lines:
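Test agents were incubated with a yeast strain of defined genotype (DNA damage repair defect). Inhibition of growth was derived by comparison with vehicle-exposed cultures.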

Assay [6] is described as follows: NCI Yeast Anticancer Drug Screen. Data for the mec2-1 strain (AID 157). The note with it: S. cerevisiae mec2-1 strain, stronger effect = higher value. In a few lines:
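Readout is yeast growth inhibition, normalised to vehicle-treated controls, in the mec2-1 strain exposed to compound.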

Setting [7] is: at 5.0 µM (retest, dose inferred, filed as 0.5).
The mark [8] stands for this setting: at 50.0 µM (retest, dose inferred, filed as 5.0).

For `O=C(NCc1ccc(F)cc1)c1ccc(C(=O)NCc2ccc(F)cc2)cc1`, the growth inhibition in assay [1] (setting [7]) was 1%; in assay [1] (setting [8]) it was -4%; in assay [1] (at 50.0 µM), -6.6%; in assay [2] (setting [7]), -13%; in assay [2] (setting [8]), 2%; in assay [2] (at 50.0 µM), -13.1%. The growth inhibition in assay [3] (setting [7]) was 2%; in assay [3] (setting [8]), 6%; in assay [3] (at 50.0 µM), 58.4%; in assay [4] (setting [7]), 1%; in assay [4] (setting [8]), 7%; in assay [4] (at 50.0 µM) it was -6.9%. The figures for the growth inhibition in assay [5] (setting [7]), in assay [5] (setting [8]) and in assay [5] (at 50.0 µM) were -8%, -20% and -10.1%, respectively.
Regarding `O=C(O)c1ccccc1-c1ccccc1C(=O)Nc1ccc2c(c1)Cc1cc(F)ccc1-2`, the growth inhibition in assay [6] (setting [7]) is -3%; in assay [6] (setting [8]), 97% (active); in assay [6] (at 50.0 µM) it was 97.5% (active); in assay [2] (setting [7]), -8%; in assay [2] (setting [8]), 95% (active); in assay [2] (at 50.0 µM), 97.9% (active). The growth inhibition was -19% in assay [3] (setting [7]); 96% (active) in assay [3] (setting [8]); 96.8% (active) in assay [3] (at 50.0 µM); -27% in assay [4] (setting [7]); 92% (active) in assay [4] (setting [8]); 97.8% (active) in assay [4] (at 50.0 µM). Moreover, the growth inhibition in assay [5] (setting [7]) is -2%; in assay [5] (setting [8]), 97% (active); in assay [5] (at 50.0 µM), 97.2% (active).
As to `CCOC(=O)C(=N\Nc1ccccc1C)/C(C)=N\NC(N)=S`, the growth inhibition was 7% in assay [6] (setting [7]); 55% in assay [6] (setting [8]); 48.5% in assay [6] (at 50.0 µM); 15% in assay [2] (setting [7]); 71% (active) in assay [2] (setting [8]); 75.2% (active) in assay [2] (at 50.0 µM). The growth inhibition in assay [3] (setting [7]) is -13%; in assay [3] (setting [8]), 20%; in assay [3] (at 50.0 µM) it was 81.1% (active); in assay [4] (setting [7]), 5%; in assay [4] (setting [8]), 30%; in assay [4] (at 50.0 µM), 73.6% (active). The growth inhibition was 18% in assay [5] (setting [7]), 68% in assay [5] (setting [8]) and 80.3% (active) in assay [5] (at 50.0 µM).
Turning to `C1=C(c2ccccc2)CCc2ccccc21`, the growth inhibition was 1% in assay [1] (setting [7]); 14% in assay [1] (setting [8]); 12.7% in assay [1] (at 50.0 µM); 5% in assay [2] (setting [7]); 14% in assay [2] (setting [8]); -1.95% in assay [2] (at 50.0 µM). Further, the growth inhibition in assay [3] (setting [7]) was 0%; in assay [3] (setting [8]) it was -14%; in assay [3] (at 50.0 µM), 50.9%; in assay [4] (setting [7]) it was -3%; in assay [4] (setting [8]), 3%; in assay [4] (at 50.0 µM), 2.6%. The growth inhibition in assay [5] (setting [7]) is -4%; in assay [5] (setting [8]), 3%; in assay [5] (at 50.0 µM), 1.5%.
Take `c1ccc(C2=NCCC(c3ccccc3)S2)cc1` (stereo unspecified): the growth inhibition in assay [1] (setting [7]) was -2%; in assay [1] (setting [8]) it was 5%; in assay [1] (at 50.0 µM) it was -2.55%; in assay [2] (setting [7]), -3%; in assay [2] (setting [8]), 4%; in assay [2] (at 50.0 µM), 55.5%. Also, the growth inhibition in assay [3] (setting [7]) is -19%; in assay [3] (setting [8]), -4%; in assay [3] (at 50.0 µM), -41.5%; in assay [4] (setting [7]), 2%; in assay [4] (setting [8]) it was 0%; in assay [4] (at 50.0 µM), 68.1%. In addition, the growth inhibition in assay [5] (setting [7]) is 0%; in assay [5] (setting [8]) it was 8%; in assay [5] (at 50.0 µM) it was 21.9%.
On to `COc1cc(/C=C2\CCOC2=O)ccc1O`, for which the growth inhibition in assay [1] (at 50.0 µM) was 1% and -1.15% and 3.7%; in assay [6] (at 50.0 µM) it was -1.45% and 31.7% and 1.8%; in assay [2] (at 50.0 µM), -7.55% and 1.8% and -18.2%; in assay [3] (at 50.0 µM), -9.15% and 14.1% and -3.85%; in assay [4] (at 50.0 µM) it was 3.6% and 13.2% and 9.3%; in assay [5] (at 50.0 µM) it was -5.35% and -1.3% and -13.3%.
Consider `CCOP(=O)(OCC)/C(C#N)=C/c1ccc(Oc2ccccc2)cc1`, for which the growth inhibition in assay [6] (setting [7]) was -42%; in assay [6] (setting [8]) it was 98% (active); in assay [6] (at 50.0 µM), 93.6% (active); in assay [2] (setting [7]), -11%; in assay [2] (setting [8]) it was 97% (active); in assay [2] (at 50.0 µM), 91.5% (active). In addition, the growth inhibition in assay [3] (setting [7]) is -5%; in assay [3] (setting [8]), 98% (active); in assay [3] (at 50.0 µM), 90.6% (active); in assay [4] (setting [7]) it was -3%; in assay [4] (setting [8]) it was 94% (active); in assay [4] (at 50.0 µM) it was 90.5% (active). The results for the growth inhibition in assay [5] (setting [7]), in assay [5] (setting [8]) and in assay [5] (at 50.0 µM) were 1%, 97% (active) and 89.8% (active), respectively.
